Test results from PubChem BioAssay (NCI).
The panel holds about 83,000 compounds, 20% with a hit somewhere; the sample as a whole holds those more often.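 Single-dose data. Exposure time 48 hours. Values below 10 considered active.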 A number with no mark means an inactive call. Activity calls are given as the source filed them.

Tests used:
Test in all cases: NCI-60 one-dose screen, 48 h (100 = growth as untreated, 0 = no growth, -100 = all killed)
Details in all cases: 10 µM unless noted
HCT-15 colon = test system: HCT-15 colon
HT29 colon = test system: HT29 colon
SNB-75 CNS = test system: SNB-75 CNS
U251 CNS = test system: U251 CNS
PC-3 prostate = test system: PC-3 prostate
SK-MEL-5 melanoma = test system: SK-MEL-5 melanoma
UACC-62 melanoma = test system: UACC-62 melanoma
LOX IMVI melanoma = test system: LOX IMVI melanoma
SK-MEL-28 melanoma = test system: SK-MEL-28 melanoma
SNB-19 CNS = test system: SNB-19 CNS

SMILES	growth (HCT-15 colon)	growth (HT29 colon)	growth (SNB-75 CNS)	growth (U251 CNS)	growth (PC-3 prostate)	growth (SK-MEL-5 melanoma)	growth (UACC-62 melanoma)	growth (LOX IMVI melanoma)	growth (SK-MEL-28 melanoma)	growth (SNB-19 CNS)
O=C1C=CC(Nc2ccccc2[N+](=O)[O-])C1Nc1ccccc1[N+](=O)[O-] (centres undefined)	-86.6% (active)	-32.3% (active)	36.9%	72.4%	51.6%	45%	-68.9% (active)	-97.3% (active)	-92.9% (active)	
Nc1ccc(Nc2nccc(-c3ccc4ccccc4c3)n2)cc1	25%	14.3%	39%		58.7%	47.3%	32.2%	38.1%	57.2%	62.9%
CC(C)CC(CC1=CCC2CC1C2(C)C)C1=C(O)C(C)(C)C(=O)C(C)(C)C1=O (centres undefined)	13.5%	1.62% (active)	19.7%		5.09% (active)	-31.2% (active)	9.64% (active)	6% (active)	28.8%	16%
CCN(CC)CC(C)Nc1ccc([N+](=O)[O-])c2sc3ccccc3c(=O)c12 (centres undefined)	23.6%	12%	36.3%	28.4%	14.6%	5.5% (active)	33.5%	14.7%		
COc1ccc2nc(NC(=O)c3cccnc3Nc3cc(OC)c(OC)c(OC)c3)sc2c1	56.3%	11.9%	14.1%			15.5%	57.2%	37.1%	24.1%	26.4%
O=C1Nc2ccccc2/C1=C/C(=N/c1nnc(-c2ccccc2)s1)c1ccccc1	19.8%	-36.3% (active)	78.7%		78.4%	93.9%	71.5%	-86.3% (active)	86.4%	103%
CCN(CC)CCCNc1cc(OC)cc2nc3cc(Cl)ccc3nc12	-11.9% (active)	-9.49% (active)	-2.74% (active)	4.3% (active)	2.49% (active)	-99.5% (active)	-80.6% (active)	-58.7% (active)	-79.1% (active)	
CCCCCCCCCCCCCCCCNCCC[C@@H](C)[C@H]1CC[C@H]2[C@@H]3[C@H](OCCCN)C[C@@H]4C[C@H](OCCCN)CC[C@]4(C)[C@H]3C[C@H](OCCCN)[C@]12C	7.08% (active)	-41% (active)	-64.8% (active)		-14.4% (active)	3.14% (active)	-64.2% (active)	-60.4% (active)	-64.7% (active)	-66.6% (active)
CCOC(=O)c1nc(Nc2cc(C)[nH]n2)c2ccccc2n1	73.4%	103%	16.9%		93.3%	105%	91.1%	97.2%	93.2%	115%
OCCNCCNc1c2ccccc2nc2ccccc12	97.2%	58%	93.3%	55.3%	87.5%	88.4%	66.6%	37.8%	114%	
N#Cc1ccc(NC(=O)Nc2ccc(Cc3ccc(NC(=O)Nc4ccc(C#N)cc4)cc3)cc2)cc1	25.9%	52.5%	83.3%	34.4%	23.3%	10.5%	14.2%	-67.6% (active)	36.7%	
CN1/C(=C\C=C\C2=[N+](C)c3ccccc3C2(C)C)C(C)(C)c2ccccc21	8.08% (active)	-33.9% (active)	-5.88% (active)	9.16% (active)	2.66% (active)	-98.5% (active)	-77.3% (active)	0.458% (active)	-25.4% (active)	
O=C1/C(=C\c2cn(C(=O)c3ccc(Cl)cc3)c3ccccc23)c2ccccc2N1c1c(Cl)cccc1Cl	66.3%	103%	82.3%	88.4%	71.9%	107%	95.4%	97.7%	113%	
CCN(CC)Cc1cc(Nc2c3ccc(Cl)cc3nc3c(C)cccc23)ccc1O	-45.8% (active)	-41.8% (active)	-99.4% (active)	-62.4% (active)	-48.9% (active)	-96.5% (active)	-79.3% (active)	-84.9% (active)	-65.5% (active)	
